Data from PubChem BioAssay (EPA / NIEHS).
Inconclusive results are not listed. The source made the active and inactive calls. Rule for the calls: active = hit-call score of the fitted dose curve at least 0.9, where 1 is the maximum; inconclusive = response in the unintended direction; inactive = score below 0.9.

Test: Tanguay_ZF_120hpf_TRUN_legacy: (Legacy) Oregon State University Tanguay Lab 120 Hour Post-fertilization zebrafish Assay for Truncated Body (AID 2283655)
Protocol: Tanguay_ZF_120hpf_legacy is a whole embryo, multiplexed endpoint assay using zebrafish larvae exposed for 120 hours post fertilization on a 96-well plate.Tanguay_ZF_120hpf_TRUN_legacy is one of one assay component(s) measured or calculated from the Tanguay_ZF_120hpf_legacy assay. It is designed to make measurements of zebrafish development as detected with brightfield microscopy of developing zebrafish embryos.Data from the assay component Tanguay_ZF_120hpf_TRUN_legacy was analyzed into 1 assay endpoints. This assay endpoint, Tanguay_ZF_120hpf_TRUN_legacy, was analyzed in the positive analysis fitting direction relative to DMSO as the negative control and baseline of activity. Using a type of morphology reporter, gain-of-signal activity can be used to understand changes in developmentals as they relate to the whole embryo. To generalize the intended target to other relatable targets, this assay endpoint is annotated to the zebrafish development intended target family, where the subfamily is embryonic morphogenesis.
Zebrafish husbandry: Tropical 5D wild-type adult zebrafish were housed in at an approximate density of 1000 per 100 gallon tank at the Sinnhuber Aquatic Research Laboratory, Oregon State University, Corvallis, OR. Each tank was kept at standard laboratory conditions of 28C on a 14-h light/10-h dark photoperiod in fish water consisting of reverse osmosis water supplemented with a commercially available salt (Instant Ocean). Spawning funnels were placed into the tanks the night prior, and embryos were collected and staged. To increase bioavailability, the chorion was enzymatically removed using pronase (63.6mg/ml, >/= 3.5U/mg, Sigma-Aldrich: P5147) at 4 hours post fertilization (hpf) using a custom automated dechorionator.Chemical exposures: Six hpf dechorionated embryos were placed 1 embryo per well in a 96-well plate prefilled with 90 ul of EM using automated embryo placement systems (AEPS). Ten microliters of each row of dilution plate 2 was added to 2 exposure plates. The final DMSO concentration used was 0.64% (vol/vol). Thirty-two embryos were also exposed to 5uM trimethyltin chloride (positive control). Plates were sealed to prevent evaporation and foil covered to reduce light exposure and kept in a 28C incubator. Embryos were statically exposed until 120 hpf. At 24 hpf, embryos were assessed for photomotor response using a custom photomotor response analysis tool (PRAT) and for developmental toxicity endpoints (MO24: mortality at 24 hpf, DP: developmental progression, SM: spontaneous movement, and NC: notochord distortion). At 120 hpf, locomotor activity was measured using Viewpoint Zebralab and assessed for 18 endpoints. Zebrafish acquisition and analysis program (ZAAP), a custom program designed to inventory, acquire, and manage zebrafish data, was used to collect developmental endpoints as either present or absent (i.e., binary responses were recorded). If mortality occurred for an embryo (at either 24 or 120 hpf), the non-mortality endpoints were not measured.
For Nc1ccc2ccccc2c1, the outcome was “inactive”.
With CN(C)C(=O)Cl the outcome was “inactive”.
In the case of Cc1ccc(O)cc1C, the outcome is reported as “inactive”.
For O=P(Oc1ccccc1)(Oc1ccccc1)Oc1ccccc1, the outcome was “inactive”.
With O=[N+]([O-])c1ccccc1 the outcome was “inactive”.
In the case of CCOC(=O)c1ccccc1C(=O)OCC, the outcome is reported as “inactive”.
For CCN(CC)c1ccccc1, the outcome was “inactive”.
With OCC1CO1 (stereo unspecified) the outcome was “inactive”.
With O=P1(N(CCCl)CCCl)NCCCO1 (stereo unspecified) the outcome was “inactive”.
For O=[N+]([O-])c1ccc(Cl)c(Cl)c1, the outcome was “inactive”.
With CCOP(=S)(Oc1ccc([N+](=O)[O-])cc1)c1ccccc1 (stereo unspecified) the outcome was “inactive”.
With CCCCN(CCCC)SN(C)C(=O)Oc1cccc2c1OC(C)(C)C2 the outcome was “inactive”.
For CC(Cl)(Cl)C(=O)O, the outcome was “inactive”.
For CC(C)(C)OOC(C)(C)C, the outcome was “inactive”.
With CCCCN(CCCC)N=O the outcome was “inactive”.
With CCOc1ccc(C(C)(C)COCc2cccc(Oc3ccccc3)c2)cc1 the outcome was “inactive”.
In the case of CSC(C)(C)C=NO, the outcome is reported as “inactive”.
With CCC1(c2ccccc2)C(=O)N=C(O)NC1=O (stereo unspecified) the outcome was “inactive”.
In the case of CCCCc1ccccc1, the outcome is reported as “inactive”.
With Nc1cc2c3c(c1)C(c1ccccc1)=N[C@@H](NC(=O)c1cccnc1)C(=O)N3CC2 the outcome was “inactive”.
In the case of ClC(Cl)c1ccccc1, the outcome is reported as “inactive”.
In the case of CCC(C)(C)c1ccc(O)cc1, the AC50 is reported as 31.6 µM (active).
With CCOP(=S)(OCC)SCSCC the outcome was “inactive”.
With CC(C)(C)c1ccc(O)cc1 the outcome was “inactive”.
In the case of CCCCCCCc1ccc(O)cc1, the outcome is reported as “inactive”.
In the case of O=C(O)C1C(C(=O)O)C2(Cl)C(Cl)=C(Cl)C1(Cl)C2(Cl)Cl (stereo unspecified), the outcome is reported as “inactive”.
With CCOS(=O)(=O)OCC the outcome was “inactive”.
For CCCN(CCC)c1c([N+](=O)[O-])cc(C(C)C)cc1[N+](=O)[O-], the outcome was “inactive”.
For c1ccc(OP(Oc2ccccc2)Oc2ccccc2)cc1, the outcome was “inactive”.
In the case of O=C(O)C(Cl)Cl, the outcome is reported as “inactive”.
In the case of Cc1cccc(N)c1, the outcome is reported as “inactive”.
In the case of Cc1ccc([N+](=O)[O-])cc1C, the outcome is reported as “inactive”.
In the case of Cc1ccc(N)cc1N, the outcome is reported as “inactive”.
For CC(Cc1ccc(OCC(=O)O)cc1)NCC(O)c1csc(C(F)(F)F)n1 (stereo unspecified), the outcome was “inactive”.
With COCCOCCO the outcome was “inactive”.
For CCNc1nc(Cl)nc(NC(C)(C)C)n1, the outcome was “inactive”.
